Molecular target: Glucose transporter (Leishmania mexicana) (UniProt O61059)
Assay: ST_JUDE_LEISH: Cytotoxicity at 2uM final concentration against transgenic Leishmania Mexicana promastigotes LmGT2 that are glucose transport deficient and complemented with the L. Mexicana glucose transporter 2. Activity is measured by DNA content using SYBR green in vitro
Type: functional

In order of rising inhibition:
1. Cc1ccccc1C1CCN(c2ncc(C(=O)Nc3ccccc3)cc2Cl)CC1  -6.29%
2. CN1CCC(NCc2cccc(-c3ccc(S(=O)(=O)NCCc4ccccn4)cc3)c2)CC1  -2.17%
3. CN1CCN(CCCN(Cc2ccc(-c3cccc(CNCc4ccc5c(c4)OCO5)c3)cc2)C(=O)CCC2CCCC2)CC1  -0.03%
4. CS(=O)(=O)c1cccc(-c2cnc3[nH]cc(-c4ccc(CCC(=O)O)cc4)c3c2)c1  0.31%
5. CCOc1cc(Cc2cnc(N)nc2N)cc(OCC)c1-n1cccc1  1.36%
6. O=C(Nc1ccc(-c2cccc(-c3nc4cc(C(F)(F)F)ccc4[nH]3)c2)cc1)c1ccncc1  1.87%
7. CNC(=O)c1nc(-c2ccccc2)[nH]c1NC(C)=O  2.17%
8. CCOc1ccc(-c2nonc2NC(=O)c2ccccc2Cl)cc1OCC  2.27%
9. COc1cc2c(cc1OC)C(C(=O)c1ccccc1)=NCC2  2.28%
10. O=C(C=Cc1ccc(Cl)c(Cl)c1)NCCCCCN1CCC(CCCNS(=O)(=O)c2cccc(C(F)(F)F)c2)CC1  2.46%
11. CC1(C)NC(=N)N=C(NOCC=Cc2ccccc2)N1  3.12%
12. O=C(c1ccc(-c2cccc(-c3nc4cc(F)ccc4[nH]3)c2)cc1)N1CCCCC1CN1CCC(O)C1 (stereo not given)  3.96%
13. Cc1ccc(NC(=O)c2cc(Br)cc(N3CCC(N(C)C)CC3)c2)cc1F  6.75%
14. CCOC(=O)c1c(NC(NC(=O)c2ccc(C(C)(C)C)cc2)C(Cl)(Cl)Cl)sc2c1CCCC2 (stereo not given)  9.68%
15. Cc1ccc(Cn2cnc3cc(C(=O)Nc4ccc(-c5cccc(CN(C)C)c5)cc4)ccc3c2=O)o1  51.1%

— ChEMBL document CHEMBL3433997, “St. Jude Leishmania screening dataset” (2016)
